697 NFkB inh: inhibitors of PMA/ionomycin-induced NF-kB reporter, 697 cells, primary screen, B-cell NF-kB inhibitor project, cell-based, luminescence, uHTS; hit rate 0.33% among 330,000; 697 B-cell NF-kB luciferase reporter, 16 h; inhibition, % at 4 µM; in the data active = inhibition above about 35%
TAG inh: inhibitors of triacylglycerol accumulation, primary screen, cell-based, uHTS, fluorescence, H9c2; H9c2 cells, Nile Red lipid (TAG) fluorescence; cells loaded with 200 µM oleic acid; hit rate 0.66% among 230,000; inhibition, % at 12.5 µM;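 active = pattern-corrected inhibition of lipid staining of at least 50% with the nuclear-stain viability signal not falling by more than 50%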;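 note: 0% = DMSO wells and 100% = triacsin C control wells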
aSyn UTR inh: MLPCN primary screen, SNCA 5' untranslated region; alpha-synuclein 5'UTR reporter, inhibitor activity; inhibition, % (tested at 7.5 µM); hit rate 0.82% among 300,000; AID 1813, 2009; in the data active = inhibition above about 60%; inconclusive = no clear call, values can overlap the other calls;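 note: H4 neuroglioblastoma cells stably carrying SNCA 5'UTR luciferase fusion; 0% = DMSO wells and 100% = positive control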
Shn3 3UTR inh: reduction of Shn3 3'UTR firefly luciferase signal, primary screen, Schnurri-3 inhibitor project, cell-based, Clone20 osteoblasts, set 2 | Clone20 osteoblast Shn3 3'UTR firefly luciferase, 24 h | inhibition, % at 12.5 µM | hit rate 0.52% among 360,000 | AID 588674, 2011;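 active = mean inhibition of at least 75% with every replicate also reaching 75%; inconclusive = mean inhibition at least 75% but some replicate below; inactive = mean inhibition below 75%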;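 note: 0% = median of neutral control wells and 100% = pilot-screen positive control compound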
Gli-Sufu block: Gli-Sufu pathway antagonists, primary screen, luciferase luminescence, Sufu-KO-LIGHT cells, uHTS; Sufu-KO-LIGHT fibroblasts, Gli luciferase reporter luminescence; inhibition, % at 5 µM; hit rate 0.74% among 340,000; AID 588413, 2011;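 active = inhibition above about 55%, limit read from the data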;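 note: 0% = DMSO-treated cells and 100% = wells with medium but no cells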
Jurkat NFkB inh: inhibitors of induced NF-kB luciferase reporter, primary screen, TCR NF-kB activation inhibitor project, cell-based, luminescence, uHTS; Jurkat, PMA/ionomycin-induced NF-kB luciferase reporter; hit rate 0.53% among 330,000; inhibition, % at 4 µM; AID 435003, 2010; in the data active = inhibition above about 50%
Starred values were filed as active, the others as inactive; ? = inconclusive; nt = not tested or not shown. Compounds with a hit are over-represented: about 2.3% of the library has one in this group of screens.

SMILES | 697 NFkB inh | TAG inh | aSyn UTR inh | Shn3 3UTR inh | Gli-Sufu block | Jurkat NFkB inh
COc1ccc(CCN2CC(C(=O)NCCc3ccc(F)cc3)CCC2=O)cc1 (stereo not drawn) | -4 | nt | 3 | 10 | 4 | -12
CC(C)(C)NC(=O)CSc1nnc(-c2ccncc2)n1Cc1ccccc1 | -11 | -1 | -12 | -3 | 1 | 0
CC[C@H](C)[C@@H]1NC(=O)[C@@H](CC(C)C)NC(=O)[C@H](C(C)C)NC(=O)[C@H]2CSSC[C@H](NC1=O)C(=O)N2 | nt | nt | nt | 89* | nt | nt
Cn1c(=O)oc2cc(S(=O)(=O)NC3CCCCC3)ccc21 | 8 | nt | 10 | 4 | 18 | 19
Cc1c(O)nc2sc3ccccc3n2c1=O | 9 | nt | 31 | nt | nt | 1
O=c1cc(C(Cl)(Cl)Cl)oc2c1ccc1ccccc12 | -30 | -29 | -14 | 75 | 65* | 22
CC(NC(=S)Nc1ccc(OC(F)F)c(Cl)c1)C(C)(C)C (stereo not drawn) | -29 | -9 | -14 | -10 | -3 | 2
O=C(Nc1ccc(F)c(Cl)c1)C1Cc2c(-c3ccccc3Oc3ccccc3)ccnc2O1 (stereo not drawn) | nt | -30 | nt | 22 | nt | nt
CCOC(=O)CNc1ncc(C(F)(F)F)cc1Cl | 10 | 14 | 12 | -22 | -2 | 5
O=c1oc2ccccc2cc1-c1cn2ccccc2n1 | -144 | 3 | 98* | ? | -15 | -17
Cn1c2c(c(=O)[nH]c1=O)C(c1cccc(O)c1)C1=C(N2)c2ccccc2C1=O (stereo not drawn) | nt | 12 | nt | 71 | 56* | nt
COc1cccc(CN(C)C(=O)c2cccc(NC(=O)CC3SC(N4CCCCC4)=NC3=O)c2)c1OC (stereo not drawn) | 9 | -8 | nt | -9 | -4 | 2
Cc1c(Br)c(O)c(Br)c(O)c1/C=N/n1c(-c2ccccc2)n[nH]c1=S | 15 | nt | 62* | -14 | -15 | -8
Nc1ccc(C(=O)N/N=C/c2cn(Cc3cccc(F)c3)c3ccccc23)cc1 | 28 | -68 | 70* | 9 | 6 | 15
NC(=O)c1sc2nc3c(c(-c4ccc(Cl)cc4)c2c1N)CCCC3 | 21 | 17 | 66* | -18 | -26 | 16
O=C(Cc1ccccc1)NNC(=S)NC(=O)c1cccs1 | 10 | 1 | 75* | -8 | -5 | -7
COc1ccc(-c2nnc(NC(=O)c3ccc(S(=O)(=O)N4CCCc5ccccc54)cc3)o2)cc1 | -58 | -10 | 69* | 40 | 11 | 17
COc1cc(OC)c(OC)cc1CNc1cc(C)ccc1OC | -41 | nt | 11 | 89* | -13 | -13
OCc1cn(-c2ccccc2)nc1-c1ccc(-c2nn(-c3ccccc3)cc2CO)cc1 | 10 | -13 | 25 | 7 | 0 | 5
CN(C)c1ccc(/C=C/c2nc3ccccc3c(=O)[nH]2)cc1 | -124 | nt | 87* | 60 | -106 | -53
COc1ccc(C)cc1NC(=O)NCc1ccccc1F | 14 | 6 | -27 | 5 | -1 | -12
CCOc1c(Br)cc(CNc2ccc3c(c2)OCCO3)cc1OC | -29 | 32 | 97* | 63 | -9 | 46
CC(C)C[C@H]1CNC(=S)N1C[C@H]1CCCN1C[C@H](CC(C)C)N1C[C@H](CC(C)C)N(CCc2ccccc2)C1=S | nt | nt | nt | 8 | nt | nt
CCOc1ccc(-c2cc(CCCC(=O)NCc3cccnc3)no2)cc1 | 35 | -56 | -5 | -13 | 4 | -123
COc1ccc2cc(C(C)C(=O)OC(C)C)ccc2c1 (stereo not drawn) | 6 | -32 | nt | -5 | -13 | -9
SMILES | 697 NFkB inh | TAG inh | aSyn UTR inh | Shn3 3UTR inh | Gli-Sufu block | Jurkat NFkB inh
O=C(NCCNC(=O)c1ccco1)c1ccc(F)cc1 | 19 | 2 | 10 | -2 | 8 | -3
O=C(COC(=O)CC1CC2CCC1C2)NC(=O)NCc1ccco1 (stereo not drawn) | -7 | 0 | -4 | -25 | 5 | 3
Cc1nnc2sc(SCC(=O)Nc3ccc(Br)cc3)nn2c1=O | 10 | -7 | -13 | 5 | -1 | 3
CN1CCN(c2nc(-c3ccncc3)nc3ccccc23)CC1 | 3 | 24 | 5 | 15 | 10 | -7
O=[N+]([O-])c1cc(S(=O)(=O)C(F)(F)F)ccc1Sc1nc2ccccc2s1 | -7 | nt | -11 | 98* | 3 | -2
COC(=O)C(NC(C)=O)(Nc1ccc(Br)cn1)C(F)(F)F (stereo not drawn) | 28 | -14 | 5 | 8 | 18 | 13
O=C(N/N=C/c1sc2ccccc2c1O)c1cccc2ccccc12 | nt | nt | 92* | 70 | 25 | nt
Cc1cccc(C(=O)CC(=O)c2cc(Cl)ccc2O)c1 | -37 | 6 | 64* | 32 | 6 | 7
C/C(=N\NC(=O)c1c(C)nc2ccccn12)c1ccc(O)cc1O | -11 | nt | 84* | 81 | 16 | 29
CCOc1cc(CNCCCN2CCOCC2)cc(Br)c1OCc1ccccc1Cl | -5 | 14 | 96* | 86* | 34 | 20
CC1(C(=O)NS(=O)(=O)c2ccccc2Cl)CCN1C(=O)Cc1ccccc1 (stereo not drawn) | nt | 10 | nt | -10 | nt | nt
CCOc1ccc(N=Cc2c(O)cc(C)oc2=O)cc1 | 11 | 4 | -17 | -22 | 11 | -11
O=C(CC(=O)c1cc(Cl)ccc1O)c1ccccc1 | -138 | nt | -99 | -24 | -60 | -61
CC(C)(C)C1CCC(=O)N(CCOc2ccccc2)CC1 (stereo not drawn) | -28 | nt | -101 | -1 | -43 | -14
O=C1CC(SCCO)C(=O)N1c1ccccc1 (stereo not drawn) | 11 | nt | 3 | -3 | -1 | -8
Cc1cc(C=C2C(=O)c3ccccc3C2=O)c(C)n1-c1ccccc1 | -31 | nt | -43 | 21 | 12 | -9
O=C1CCNc2ccc(-c3ccccc3)cc21 | -17 | 10 | -42 | -26 | -5 | -20
O=C(O)COCCN1CCN(C(c2ccccc2)c2ccc(Cl)cc2)CC1 (stereo not drawn) | nt | -4 | -2 | -14 | 17 | nt
CC1CCCCN1C(=O)Cc1ccc(Cl)cc1 (stereo not drawn) | 1 | -1 | -50 | -18 | -12 | -7
C=C1CC2(OC1=O)c1ccccc1CCc1ccccc12 | nt | 116 | nt | 100* | 2 | nt
CCc1nc2c(OCc3ccc(F)c(F)c3)cccn2c1N(C)C(=O)CC(C)C | nt | -7 | nt | 13 | nt | nt

Compound activity from PubChem.
